The results in this text go back to PubChem BioAssay AID1259343 (VanderVen Lab, College of Veterinary Medicine, Cornell …, 2017).

Structures are written as SMILES. The whole screen tested about 6,200 compounds, of which about 2,900 (47%) were called active. No stated cut-off is given here; in the data, active means inhibition above about 50%; inactive means the rest. The set was probably picked from earlier hits. The list shows a part of the results.

The inhibition is the relative decrease from the control value, in per cent.

The nature of the test: Mycobacterium tuberculosis growth inhibition, primary screen (AID 1259343). The following applies: inhibition: at 10 µM, hits give high values; outcome: 10 uM.
Consider `COCC(C)NC(=O)CCc1nnc(CCC2CCCCC2)o1` (configuration not stated), for which the inhibition entry is “inactive”.

With `CCCS(=O)(=O)NCc1nc(NCCCc2ccccc2)c2ccccc2n1`, the inhibition was 33.8% (inactive).

`C(=NNc1nc2ccccc2[nH]1)C(=NNc1nc2ccccc2[nH]1)c1ccccc1`: the inhibition is 79.8% (active).

`Cc1nnc(N2C(=O)C(=O)C(=C(O)c3ccc(OC(C)C)cc3)C2c2ccc([N+](=O)[O-])cc2)s1` (configuration not stated): the inhibition is 35.4% (inactive).

Consider `c1csc(-c2nc(CSc3ncnc4sccc34)co2)c1`, for which the inhibition was 24.4% (inactive).

As for `CCCCCCCCc1ccc(CCC(N)(CO)CO)cc1`, the inhibition was 92% (active).

In the case of `OCn1nc(-c2ccc(Cl)cc2Cl)oc1=S`, the inhibition is 75.9% (active).

As to `S=c1sc2c(Cl)ncnc2n1-c1ccccc1`, the inhibition is 60.9% (active).

Take `S=C(Nc1ccccn1)NC1CC2CCC1C2` (configuration not stated): the inhibition was 97.7% (active).

In the case of `CCc1ccc(N2C(=O)C3N=NN(Cc4ccccc4)C3C2=O)cc1` (configuration not stated), the inhibition is 93.5% (active).

Regarding `C1=C(CCNc2ncnc3sc4c(c23)CCC4)CCCC1`, the inhibition was 97% (active).

Take `Clc1ccccc1C(c1ccccc1)(c1ccccc1)n1ccnc1`: the inhibition was 68.1% (active).

`O=C(c1c(F)c(F)cc(F)c1F)N1CCC(Cc2ccc(C(F)(F)F)cc2)CC1`: the inhibition is 71.6% (active).

Turning to `CSc1ncc(CNCCc2cccc(Cl)c2)c(N2CCCC(C)C2)n1` (configuration not stated), the inhibition was 18% (inactive).

Turning to `Cc1nc2cc(NC(=O)C3CCCN(C(=O)OC(C)(C)C)C3)ccc2o1` (configuration not stated), the inhibition was 82.6% (active).

Regarding `O=[N+]([O-])c1ccc2[nH]c(O)c(N=Nc3cccc(C(F)(F)F)c3)c2c1`, the inhibition was -6.56% (inactive).

For the molecule `Cc1nc2c(OCc3cc(Cl)cc(Cl)c3)cccn2c1N(C)Cc1cccs1`, the inhibition was 82.7% (active).

Take `COc1cc(NC(=O)c2ccc(C)s2)cc(OC)c1OC`: the inhibition is 6.84% (inactive).

On to `COc1c(Br)cc(Cl)cc1NCc1c(C)noc1C`, for which the inhibition was 14% (inactive).

Take `O=C(CN(C1CCCCC1)C1CC1)Nc1ccc(Cl)cn1`: the inhibition is 37.5% (inactive).

For the molecule `COc1cccc(CNC(=O)c2ccc(-c3ccc(F)cc3)s2)c1`, the inhibition entry was “inactive”.

Turning to `O=C(O)c1cc(Br)ccc1N=Cc1nc(-c2ccc(Cl)cc2)oc1O`, the inhibition is 50.4% (active).

Consider `CCOc1ccc(OCCCOc2ccc(C)cc2)cc1`, for which the inhibition is -3.92% (inactive).

Turning to `CC(C)C(=O)Nc1sc2c(c1-c1nc3ccccc3s1)CCN(C)C2`, the inhibition was 85.9% (active).

Consider `Cc1sc2nc(-c3cccs3)nc(N3CCNC(C(N)=O)C3)c2c1C` (configuration not stated), for which the inhibition is 26% (inactive).

As to `O=C(c1cc(COc2ccc3c(c2)CCCC3)on1)N1CCC(c2ccncc2)CC1`, the inhibition is 36.6% (inactive).

On to `COc1ccc(CC(N)c2csc(Nc3cc(Oc4ccccc4)ncn3)n2)cc1` (configuration not stated), for which the inhibition is 56.6% (active).

On to `Cc1c(N)c(C)c([N+](=O)[O-])c(C)c1[N+](=O)[O-]`, for which the inhibition is -53.9% (inactive).

In the case of `CC(=O)C1=NN(c2ccccc2)C2C(=O)N(c3ccc(Br)cc3)C(=O)C12` (configuration not stated), the inhibition was 14.1% (inactive).

As for `CC(C)(C)OC(=O)NNC(=O)C=Cc1ccco1`, the inhibition was -8.19% (inactive).

With `CCc1c(C)nc(-n2nc(C)cc2NC(=O)c2cc(=O)c3ccccc3o2)[nH]c1=O`, the inhibition is 101% (active).

`c1ccc2oc(N3CCN(Cc4ccc(C5CCCO5)s4)CC3)nc2c1` (configuration not stated): the inhibition was 90.8% (active).

On to `NC(=S)NN=Cc1c[nH]c2ccccc12`, for which the inhibition result is “inactive”.

Take `O=C(CN1CCCCCC1)Nc1ccc(C(F)(F)F)cc1`: the inhibition was 71.2% (active).

Consider `Cc1cc(C2=NNC(=NC3CCCC3)SC2)c(C)n1Cc1ccco1`, for which the inhibition is 99.4% (active).

Regarding `O=C1N(c2ccc(Cl)cc2)C(c2ccc3c(c2)OCO3)C1(F)F` (configuration not stated), the inhibition was 78.8% (active).

As for `Cn1ccnc1Sc1nc(-c2ccccn2)nc2scc(-c3ccccc3)c12`, the inhibition was 77.2% (active).

Take `COc1ccccc1CNC(=O)C1(S(=O)(=O)c2ccc(Cl)cc2)CCCC1`: the inhibition is 2.93% (inactive).

Regarding `O=C(CN1CCN(C(=O)C2CCCO2)CC1)Nc1ccc(-c2ccccc2)cc1` (configuration not stated), the inhibition was 4.56% (inactive).

Regarding `O=[N+]([O-])c1cnc(Nc2ccccc2Cl)c([N+](=O)[O-])c1`, the inhibition was -16.6% (inactive).

For `CCOC(=O)c1ccccc1Nc1nnc(C(C)(C)C)c(=O)[nH]1`, the inhibition was 32.2% (inactive).

For `Oc1ccccc1Oc1ccc(Oc2ccccc2O)cc1`, the inhibition is 25.7% (inactive).

In the case of `O=C(Nc1ccc(-c2ccco2)cc1)C1CCCN(Cc2coc3ccccc3c2=O)C1` (configuration not stated), the inhibition is 31.3% (inactive).

As for `Cc1nc2sc(C)c(C)n2c(=O)c1NC(=O)c1ccc(-c2ccccc2)cc1`, the inhibition is 34.6% (inactive).

For `CCc1cc(=O)[nH]c(-n2nc(C)cc2NC(=O)c2ccc([N+](=O)[O-])cc2)n1`, the inhibition was 101% (active).

With `CCCC1C=CCN1C(=O)c1cc(COc2ccc(C(C)=O)cc2)on1` (configuration not stated), the inhibition is 75.2% (active).

As to `S=c1[nH]nc(CSc2nc3ccccc3s2)o1`, the inhibition was -31.5% (inactive).

Consider `CC(C)=CCC1=C(O)c2ccccc2C(=O)C1=O`, for which the inhibition was 101% (active).

For `CCOC(=O)c1ccc(N=Cc2c(O)c([N+](=O)[O-])cc3oc4c(c23)CCCC4)cc1`, the inhibition was 97.7% (active).

As to `Cc1cc(=O)[nH]c(-n2nc(C3CC3)cc2NC(=O)c2ccccc2C(F)(F)F)n1`, the inhibition was 99.9% (active).

As for `C=CCNC(=O)N(Cc1ccccn1)c1ccc(Oc2cccc(F)c2)nc1`, the inhibition was 39.1% (inactive).

With `Oc1[nH]c2c(Cl)cc(Cl)cc2c1N=Nc1nc2ccccc2o1`, the inhibition is 101% (active).

Take `Cc1ccc(NNC2CC(=O)N(N(C)C)C2=O)cc1` (configuration not stated): the inhibition was 78.2% (active).

With `CCNC(=S)Nc1ccc(NC(=S)NCC)cc1`, the inhibition is 63.7% (active).

On to `COc1ccc(-c2nc(CN(C)Cc3ccc4nsnc4c3)c(C)o2)c(C)c1C`, for which the inhibition is 12.7% (inactive).

Take `C=C=C/C=C/C=C\Oc1ccc(CO)cc1O/C=C\C=C\C=C=C`: the inhibition was 88.7% (active).

On to `O=S(=O)(CCCOc1ccc2c(c1)OCO2)NC1CCCCCC1`, for which the inhibition was 93% (active).

For the molecule `Cc1nc(-n2nc(-c3ccco3)cc2NC(=O)COc2ccc(F)cc2)[nH]c(=O)c1C`, the inhibition is 100% (active).

Turning to `CC(c1ccco1)N(C)C(=O)NCCc1cc(F)ccc1F` (configuration not stated), the inhibition was 21.2% (inactive).

Take `Cc1nc2cc(NC(=O)C3(C)CCc4c(C)c(O)c(C)c(C)c4O3)ccc2s1` (configuration not stated): the inhibition was 68.5% (active).

Regarding `c1ccc2sc(Sc3ncnc4sccc34)nc2c1`, the inhibition is 59.5% (active).

As to `Cc1ccccc1CON=Cc1cccc([N+](=O)[O-])c1`, the inhibition was 54.1% (active).

`N#Cc1ccc(-c2ccc(O)cc2)cc1`: the inhibition is 96.9% (active).

On to `CCc1ccc(-c2nc(C)c(C(=O)Nc3ccc(OC)nc3)s2)cc1`, for which the inhibition is 42.7% (inactive).

On to `Cc1ccc(O)c(S(=O)(=O)N2CCCc3cc(F)c(F)cc32)c1`, for which the inhibition was 3.27% (inactive).

As to `CN(Cc1cccs1)C(=O)c1cc2c(cc1O)CCCC2`, the inhibition is 67.8% (active).

For `O=C1CSC(=NN=C2NC(=O)C(CC(=O)Nc3ccc(Br)cc3)S2)N1` (configuration not stated), the inhibition is 18.9% (inactive).

In the case of `CC(C)(C)n1cccc(/C=N\NC(N)=S)c1=S`, the inhibition is -2.91% (inactive).

Consider `O=S(=O)(Nc1ccc(F)c(Cl)c1)c1ccc(Cl)cc1F`, for which the inhibition was 66.8% (active).

In the case of `Cc1ccc(NS(=O)(=O)N2CCCCC2)cc1Cl`, the inhibition was 23.6% (inactive).

On to `COc1cccc(C=CC(=O)c2ccc(N3CCCC3=O)cc2)c1OC`, for which the inhibition is 40% (inactive).

In the case of `COc1cc(C=C2SC(=S)NC2=O)cc(Br)c1O`, the inhibition was 90% (active).

As to `CC1C/C(=C\c2cccnc2)C(=O)/C(=C/c2cccnc2)C1` (configuration not stated), the inhibition was 63% (active).

In the case of `CCCC(CCC)C(=O)Nc1cc(-c2cccs2)nn1-c1nc(C)cc(=O)[nH]1`, the inhibition was 99% (active).

As to `CCc1nc2c(c(=O)c3ccccc3n2C)c(=O)n1CCc1ccccc1`, the inhibition is -31.8% (inactive).

`Cc1[nH]c2ccccc2c1N=Nc1ccc2c(c1)OCO2`: the inhibition was 89.7% (active).

For the molecule `CC(Nc1cc(N2CCNCC2)ccc1[N+](=O)[O-])C12CC3CC(CC(C3)C1)C2` (configuration not stated), the inhibition was 59.9% (active).

For the molecule `Cc1nc(N2CCCC(C)C2)c2cnn(-c3ccc(F)cc3)c2n1` (configuration not stated), the inhibition is 23.5% (inactive).

As for `CC1Oc2ccccc2OC1C(=O)NCCOc1ccc2ccccc2c1` (configuration not stated), the inhibition was 29.2% (inactive).

`CC1=NN(c2nc(C)cc(C)n2)C(=O)C1Cc1ccccc1Cl` (configuration not stated): the inhibition is -7.67% (inactive).

Consider `N#Cc1ccc(CON=Cc2ccccc2)cc1`, for which the inhibition was 70.7% (active).

Take `CC(=O)Nc1ccc(-c2csc(NC(=O)C3Cc4ccccc4O3)n2)c(F)c1` (configuration not stated): the inhibition is 16.7% (inactive).

In the case of `S=C(Nc1cccc(I)c1)NC1CCCCC1`, the inhibition is 93.2% (active).

Regarding `N#Cc1nc(-c2ccc(COc3ccc(Cl)cc3)o2)oc1NCC1CCCO1` (configuration not stated), the inhibition was 46.9% (inactive).

`O=S(=O)(CCSc1ccccn1)c1nc2ccccc2s1`: the inhibition was 101% (active).

In the case of `O=C(CCC1CCCC1)N1CCc2ccc(O)cc2CC1`, the inhibition was 92.6% (active).

For the molecule `FC(F)(F)c1cc(Nc2ncnc3sccc23)ccc1Br`, the inhibition is 23.6% (inactive).

Consider `O=C(CC1CCCC1)N1CC=C(c2ccc(O)cc2)CC1`, for which the inhibition was 41% (inactive).

Consider `CC(C)(CNC(=O)CCc1ccco1)c1ccc(Br)cc1`, for which the inhibition was 11.2% (inactive).

Take `Cc1cc(=O)[nH]c(-n2nc(C3CC3)cc2NC(=O)c2ccccc2)n1`: the inhibition is 100% (active).

In the case of `CC(C)c1noc(C(C)Nc2ccc3c(c2)CCO3)n1` (configuration not stated), the inhibition is 1.87% (inactive).

`CN(C)c1ccc(-c2nc(-c3cc4c5c(c3)CC(=O)N5CCC4)cs2)cc1`: the inhibition was -34.5% (inactive).

For `O=C(NCc1ccc(S(=O)(=O)N2CCCCC2)cc1)NCc1cccc(C(F)(F)F)c1`, the inhibition is 91.4% (active).

As to `CCOC(=O)CNC(=O)CSc1ncnc2c1nnn2Cc1ccc(F)cc1`, the inhibition is -15.9% (inactive).

In the case of `Cc1c(C(=O)NC2CCCCC2)oc2ccccc12`, the inhibition is 90.9% (active).

For the molecule `N#CC(=Cc1ccsc1)c1nc2ccccc2s1`, the inhibition is 11.6% (inactive).

`COc1ccc(OC)c(C(=O)c2coc3ccc(OC)cc23)c1`: the inhibition is 17.3% (inactive).

For `O=C1c2cccc(O)c2CCN1Cc1ccc(Cl)cc1`, the inhibition was 58% (active).

`CC1N(C)c2ccc(C=C(C#N)C#N)cc2C1(C)C` (configuration not stated): the inhibition was -15.1% (inactive).

As to `CSC(c1ccc(O)cc1)=[N+]1CCOCC1`, the inhibition was 99.3% (active).

In the case of `COc1ccccc1Nc1nnc(SCC(=O)c2ccc(O)c(O)c2)s1`, the inhibition was 83.9% (active).

As to `CC(=O)Nc1nc(COc2ccc(Cl)cc2Br)cs1`, the inhibition is 41.2% (inactive).

For `COc1ccc(C(C)NCC(O)COc2ccc(Cl)cc2Cl)cc1F` (configuration not stated), the inhibition is 41.6% (inactive).

Turning to `Cc1csc2nc(CNc3ccc(NC(=O)C4CC4)cc3C(F)(F)F)cc(=O)n12`, the inhibition is 10.5% (inactive).

For `CCc1c(C)nc(-n2nc(C)cc2NC(=O)Cc2cccc3ccccc23)[nH]c1=O`, the inhibition is 98.5% (active).

As for `CC(C(=O)NCc1ccccc1Cl)n1nnc(-c2ccco2)n1` (configuration not stated), the inhibition was 56.3% (active).

`CCOC(=O)C1=C(O)CSC1=Nc1ccc(Cl)cc1`: the inhibition is 16.2% (inactive).
